Screening results as filed in PubChem.
Compounds with a hit are over-represented: about 10% of the library has one in this group of screens.
HPGD block – blocks human HPGD enzyme activity; Potency, µM, inactives show at the top dose activity change, negative = inhibition, actives largely listed as inhibitors; AID 894; purified HPGD, NADH fluorescence kinetic, PGE2 substrate; 150,000 tested, 4.3% active; active = well fitted inhibition curve with a large enough effect, not every such curve was filed as active; inconclusive = small, poorly fitted or top-dose-only effect, or another doubt; inactive = no such curve, though single readings can be large or run the other way; also: potency is read from the fitted curve at half-maximal effect
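20 nM HPGD preincubated 15 min at room temperature with compound in 50 mM Tris-HCl pH 8, 0.01% Tween 20. Started with 1 mM NAD+ and 30 uM prostaglandin E2; NADH fluorescence (360/450 nm) read 5 times over 30-s intervals, last minus first.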
PNC inhibitor – perinucleolar compartment assembly inhibition; PC3M PTB-GFP, PNC prevalence imaging, 16 h; hits give low values; activity change (PNC), negative = inhibition, % at 10 µM; 140,000 tested, 3.1% active; AID 2417;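 active = readout at or below -70, meaning at least 70% loss of cells showing the perinucleolar compartment, a nuclear body marking cancer cells; inconclusive = readout between -30 and a set limit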;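 also: plate controls were DMSO wells for no effect and camptothecin positive control wells for full effect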
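Read-out is percentage of cells bearing a perinucleolar compartment, from automated 20x imaging of fixed, Hoechst-stained PC3M PTB-GFP cells. Cells were seeded 4 h, then exposed 16 h to compound (23 nl of library stock) in duplicate plates.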
GLA inh pH 4.5 – blocks human alpha-galactosidase A at pH 4.5 | 230,000 tested, under 10 active | purified enzyme, 4-MU-alpha-Gal fluorescence, pH 4.5 | activity change, negative = inhibition, % at 105 µM | P06280;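 also: 0% = full activity with enzyme and -100% = basal without enzyme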
Target sequence (P06280 whole entry, looked up): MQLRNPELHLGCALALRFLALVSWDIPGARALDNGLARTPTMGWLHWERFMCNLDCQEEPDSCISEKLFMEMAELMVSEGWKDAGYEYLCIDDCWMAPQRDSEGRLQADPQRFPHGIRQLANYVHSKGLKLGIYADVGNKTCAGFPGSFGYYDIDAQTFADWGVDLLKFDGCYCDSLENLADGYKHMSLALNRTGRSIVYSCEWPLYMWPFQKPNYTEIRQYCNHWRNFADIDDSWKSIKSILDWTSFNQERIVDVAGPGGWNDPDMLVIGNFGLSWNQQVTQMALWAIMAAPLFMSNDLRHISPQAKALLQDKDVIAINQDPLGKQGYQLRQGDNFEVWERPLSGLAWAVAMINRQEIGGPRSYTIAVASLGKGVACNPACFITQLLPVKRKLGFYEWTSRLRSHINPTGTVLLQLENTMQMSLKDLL
ALDH1A1 block – ALDH1A1 (human) enzyme inhibition; P00352; Purified ALDH1A1, NADH fluorescence, propionaldehyde substrate; Potency, µM (highest dose often 75.3 µM), without a hit: at the top dose activity, negative = inhibition, hits mostly inhibitors; 220,000 tested, 7.3% active; active = well fitted inhibition curve with a large enough effect, not every such curve was filed as active; inconclusive = small, poorly fitted or top-dose-only effect, or another doubt; inactive = no such curve, though single readings can be large or run the other way;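 also: potency is read from the fitted curve at half-maximal effect; plate controls were no enzyme wells and a reference inhibitor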
aGal spleen mod – inhibitors or activators of human alpha-galactosidase in spleen homogenate. P06280. human spleen homogenate, 4MU-alpha-Gal fluorescence, 40 min. Potency, µM (highest dose often 80 µM), for inactives: at the top dose activity change, negative = inhibition, actives largely listed as inhibitors. 240,000 tested, 0.008% active;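 also: potency is read from the fitted curve at half-maximal effect; 0% = enzyme with vehicle and -100% = no enzyme basal signal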
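qHTS titration in buffer at pH 5.0. Alpha-galactosidase activity in spleen homogenate was measured via 4-methylumbelliferone release from 1 mM fluorogenic substrate after 40 min at 37C and a pH 10 stop. AC50 came from Hill fits of control-normalized data.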
12-hLO inh – blocks human 12-lipoxygenase activity; 150,000 tested, 0.12% active; purified 12-hLO, xylenol orange hydroperoxide absorbance; Potency, µM (series often up to 57.1 µM), inactives show at the top dose activity change, negative = inhibition, most hits filed as inhibitors; P18054; also: potency is read from the fitted curve at half-maximal effect; nearly all actives have a fitted effect of over 55% in size
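Hydroperoxide output read as Fe(III)-xylenol orange absorbance, 573-to-405 nm ratio, after 30 min reaction with 40 uM arachidonic acid. Enzyme: 150 nM purified human 12hLO, 15 min compound preincubation; 25 mM Hepes pH 7.0, room temperature.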
* hit, by the source's call; ? = inconclusive; nt = not tested or not shown; ! = not active in a repeat; [ ] = dose if it differs, or a comment. Unless noted, calls follow the shape of the dose curve; as a rule, active = well fitted curve in the direction sought with a large enough effect; inconclusive = small, poorly fitted or top-dose-only effect, or another doubt; inactive = no such curve, though single readings can be large; an effect the other way counts as inactive or inconclusive. Unless noted, % is scaled to controls: 0 for no effect and ±100 for the full control effect.

SMILES	HPGD block	PNC inhibitor	GLA inh pH 4.5	ALDH1A1 block	aGal spleen mod	12-hLO inh
CC(=O)OC1=CC2=CC[C@H]3[C@H]4CCC(=O)[C@@]4(C)CC(=O)[C@]3(S)[C@]2(C)CC1	-4%	nt	nt	4.5µM*	nt	-6%[11.4 µM]
O=C1C(Cl)=C(N2CCCCCC2)C(=O)N1c1ccccc1	16µM*	?	-1	?	-5%	-23%
CN(C)CC1CSCCC1(O)c1ccccc1 (configuration not stated)	1%	-27	3	13µM*	-4%	-1%
CCOP(=S)(OCC)Oc1cc(C)nc(N(CC)CC)n1	nt	nt	nt	nt	1%	nt
O=NN(CCO)CCO	-7%	nt	nt	?	2%	4%
CC(N=Cc1c(O)[nH]c(=O)[nH]c1=O)c1ccccc1 (configuration not stated)	28µM*	-24	-1	?	-5%	-3%
CC(C)n1c(/C=C\[C@@H](O)C[C@@H](O)CC(=O)O)c(-c2ccc(F)cc2)c2ccccc21	-13%	nt	-3	?	-9%[29.1 µM]	-3%[25.6 µM]
Cc1nn(Cc2ccccc2)c(C)c1C(=O)OCC(=O)NCc1ccco1	-10%	-12	13	15%	0%	9%
COC1(C)CC(c2ccccc2)c2c(c3ccccc3oc2=O)O1 (configuration not stated)	nt	nt	nt	nt	2%	nt
COc1ccc(N/N=C/c2c(O)n(-c3cccc(C)c3)c(=O)[nH]c2=O)cc1	nt	nt	-7	3.2µM*	0%	nt
C=CCc1ccc(O)c(OC)c1	2%	nt	-8	14µM*!	4%	-2%
CC(=O)C1C2c3ccccc3OC1(C)N=c1s/c(=C/c3cn(C)nc3C)c(=O)n12 (configuration not stated)	28µM*	?	-3	10µM*	-11%	-9%
CN1CCN(Cc2ccccc2Sc2ccccc2)CC1	-6%	-86*	-2	6%	8%	-1%
NS(=O)(=O)C[C-]1C=C[CH]([Sb-]([Cl])([Cl])([Cl])([Cl])[Cl])C=C1.c1ccncc1 (configuration not stated)	-10%	nt	nt	3.5µM*	nt	2%[11.4 µM]
c1ccc2c(CCNC3=NCCC3)c[nH]c2c1	-10%	-83*	10	3%	-1%	1%
C=C(CC1CC(O)[C@]2(C)OC3CC4OC5C[C@]6(C)O[C@]7(C)CCC8OC9C[C@]%10(C)OC%11C(C)=CC(=O)OC%11CC%10OC9C[C@@H](C)C8OC7CC6O[C@]5(C)C/C=C\C4OC3CC2O1)C(=O)O (some centres not stated)	nt	nt	-5	4µM*	-4%	nt
CN1C(=O)C(=Cc2coc3ccccc3c2=O)C(=O)N(C)C1=O	nt	nt	-1	0.89µM*	0%	nt
C1C[C@@H]2CN(CCCN3CCOCC3)[C@@H](C1)O2	-4%	nt	nt	11%[13.5 µM]	nt	-4%[11.4 µM]
Clc1nc(Cl)nc(Cl)n1	-6%	nt	nt	2.2µM*	9%	-3%
CC(=O)Oc1c2c(c(CC=C(C)C)c3c1C(=O)C1=CC4CC5C(C)(C)OC(C/C=C(\C)C(=O)O)(C4=O)[C@]15O3)OC(C)(CCC=C(C)C)C=C2 (some centres not stated)	28µM*	nt	-25	?	-3%	?
Cc1cc(OC(=O)c2ccco2)c2c3c(c(=O)oc2c1)CCCC3	-11%	30	2	14µM*	2%	-7%
Cc1ccc(N2C(=O)NC(=O)/C(=C\C=C\c3ccco3)C2=O)cc1C	10µM*	34	-4	?	-2%	-18%
CC1(C)C(C=C(Cl)Cl)C1C(=O)OC(C#N)c1cccc(Oc2ccccc2)c1 (configuration not stated)	-3%	nt	-4	25µM*!	3%	0%[0.00818 µM]
c1cc(CCN2CCCCC2)ccn1	-5%	nt	nt	11%[13.5 µM]	nt	-4%[11.4 µM]
CCOP(=S)(OCC)Oc1ncn(-c2ccccc2)n1	nt	nt	nt	nt	-5%	nt
COC(=O)/C(C)=C\CC12OC(C)(C)C3CC(C=C4C(=O)c5c(OC)c6c(c(CC=C(C)C)c5OC431)OC(C)(CCC=C(C)C)C=C6)C2=O (configuration not stated)	-21%	nt	-12	?	14%	-9%
O=C(c1c[nH]c(C(=O)C(Cl)(Cl)Cl)c1)c1ccccc1Cl	14µM*	-25	7	?	4%	-9%
Cc1ccc(-n2c(C)cc(/C=C3/C(=O)NC(=O)N(C)C3=O)c2C)cc1	-2%	-85*	-2	?	9%	-6%
